Screens as filed in PubChem BioAssay.
GRK2 inh: inhibitors of human GRK2 displacing RNA aptamer | bead flow cytometry, FAM-aptamer displacement from GRK2 | inhibition of aptamer binding, % at 10 µM | 330,000 tested, 0.59% active | AID 488847;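 active = inhibition of aptamer binding above 40%, roughly 3 SD of noise, on plates passing a quality check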;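 note: median bead fluorescence of bound FAM aptamer so fluorescent compounds give negative values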
NOD2-RIPK2 inh: blocks binding of human NOD2 to RIPK2. O43353. CHO BLA complementation NOD2-RIPK2, CCF4 ratio. inhibition, % at 4.98 µM. 360,000 tested, 0.38% active; in the data active = inhibition above about 21%;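 note: 0% = vehicle only and 100% = reference blocker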
TMEM16A act: activators or potentiators of mouse TMEM16A chloride channel; HEK293 TMEM16A/YFP-H148Q/I152L, iodide quench fluorescence; hits give low values; B-score at 10 µM; Q8BHY3; 340,000 tested, 0.3% active;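 active = fluorescence-ratio B-score plate-corrected deviation score at least 3 library SD below zero, with starting fluorescence score within 5 deviations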;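 note: channel opened by trigger with iodide after compound preincubation; score built on the fluorescence ratio of max minus min over baseline; more negative score means more quench and so TMEM16A activation or potentiation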
TLR9-MyD88 block: blocks human TLR9 binding to MyD88; CHO BLA complementation TLR9-MyD88, CCF4 FRET ratio; inhibition, % at 4.98 µM; Q9NR96+Q99836; 340,000 tested, 0.21% active;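 active = inhibition above the mean over all tested compounds plus 3 SD, cut at about 21% in these data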;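 note: 0% = DMSO only wells and 100% = clavulanate BLA inhibitor control wells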
TLR4 MyD88 comp: TLR4-MyD88 interaction inhibition in cells | inhibition, % at 8.4 µM | 200,000 tested, 0.18% active | HeLa CL3-4 TLR4/MyD88 BLA complementation, FRET ratio; in the data active = inhibition above about 25%;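 note: 0% = vehicle and 100% = reference inhibitor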
Target sequence (O00206 whole entry, looked up): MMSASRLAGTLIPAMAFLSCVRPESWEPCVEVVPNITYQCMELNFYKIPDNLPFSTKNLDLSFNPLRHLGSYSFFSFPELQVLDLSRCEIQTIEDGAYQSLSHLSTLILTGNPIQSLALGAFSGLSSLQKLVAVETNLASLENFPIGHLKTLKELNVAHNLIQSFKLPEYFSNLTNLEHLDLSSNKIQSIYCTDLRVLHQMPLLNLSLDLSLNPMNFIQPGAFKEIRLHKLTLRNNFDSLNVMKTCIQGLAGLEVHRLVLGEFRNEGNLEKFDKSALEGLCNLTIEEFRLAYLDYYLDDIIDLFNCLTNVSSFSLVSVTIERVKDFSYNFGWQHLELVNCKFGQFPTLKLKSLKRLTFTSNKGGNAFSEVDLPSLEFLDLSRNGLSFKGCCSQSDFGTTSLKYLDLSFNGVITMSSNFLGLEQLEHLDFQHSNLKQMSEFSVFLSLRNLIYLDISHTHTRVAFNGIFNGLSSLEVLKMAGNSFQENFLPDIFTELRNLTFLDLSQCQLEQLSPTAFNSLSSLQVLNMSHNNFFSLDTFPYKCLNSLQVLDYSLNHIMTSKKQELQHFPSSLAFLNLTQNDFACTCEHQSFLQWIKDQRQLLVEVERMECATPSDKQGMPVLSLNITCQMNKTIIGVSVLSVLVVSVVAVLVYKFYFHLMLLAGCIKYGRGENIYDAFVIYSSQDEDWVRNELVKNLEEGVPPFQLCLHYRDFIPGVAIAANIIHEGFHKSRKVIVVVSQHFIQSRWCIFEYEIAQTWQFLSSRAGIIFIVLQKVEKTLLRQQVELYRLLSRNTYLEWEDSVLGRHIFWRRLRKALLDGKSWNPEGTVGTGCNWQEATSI
Target sequence (Q99836 whole entry, looked up): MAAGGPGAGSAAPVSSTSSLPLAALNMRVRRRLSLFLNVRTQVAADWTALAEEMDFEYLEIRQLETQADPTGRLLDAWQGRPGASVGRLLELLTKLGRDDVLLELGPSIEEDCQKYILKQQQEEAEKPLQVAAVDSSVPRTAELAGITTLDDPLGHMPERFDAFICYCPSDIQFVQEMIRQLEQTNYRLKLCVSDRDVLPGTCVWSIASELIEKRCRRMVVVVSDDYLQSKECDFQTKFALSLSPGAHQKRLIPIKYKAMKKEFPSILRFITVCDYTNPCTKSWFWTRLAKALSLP
TMEM16A inh: blocks the mouse calcium-activated chloride channel TMEM16A. HEK293 TMEM16A/YFP iodide influx fluorescence, ionomycin. AID 588511. 310,000 tested, 1.2% active. normalized B-score (activity score, 25-100; higher = stronger inhibition) at 10 µM;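 active = ratio plate-corrected score three or more library SD toward inhibition, starting fluorescence score within five deviations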;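 note: score derived from kinetic fluorescence span divided by baseline fluorescence per well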
TMEM16A reconf: TMEM16A (mouse) chloride channel inhibition, re-confirmation; 2,300 tested, 39% active; AID 652189; inhibition, % at 10 µM; HEK293 TMEM16A/YFP-H148Q, iodide quench fluorescence; ionomycin added to raise cell calcium; shares compounds with TMEM16A inh;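 active = mean duplicate percent inhibition, scaled so buffer wells are 0 and the reference blocker 100, over three buffer SD above buffer mean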
HEK293 Ca mobil: alters calcium mobilization in TMEM16A HEK293 cells, counter-screen; TMEM16A/YFP HEK293, Fluo4 calcium mobilization; shares compounds with TMEM16A inh; 2,300 tested, 2% active; calcium response (% of ionomycin), % at 10 µM;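 active = duplicate-averaged calcium signal over 20% of the ionomycin maximum, relative to buffer baseline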;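 note: each well's signal is peak minus trough fluorescence divided by its pre-addition baseline; 0% = buffer wells and 100% = ionomycin wells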
YFP-HEK293 quench: parental YFP-HEK293 iodide quench counter-screen activity; shares compounds with TMEM16A inh; ionomycin; YFP ratio F(max-min)/F0 at 10 µM; 2,300 tested, under 10 active; AID 652233;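 active = yellow fluorescent protein signal ratio exceeding the buffer control mean by over 5 SD of those controls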;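 note: ratio is mean of duplicate wells from kinetic YFP trace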
ClC-1 rat inh: rat ClC-1 inhibition, TMEM16A specificity screen; 2,300 tested, under 10 active; shares compounds with TMEM16A inh; ratio percent, % at 10 µM; AID 652236; CHO ClC-1-YFP, iodide influx fluorescence quench; iodide control reads 0, buffer control 100;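 active = duplicate-mean ratio percent above the mean of iodide-only control wells, which defines zero, plus 5 of their SD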;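 note: higher percent means stronger block of ClC-1 iodide influx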
Active calls of the source: *; i = inactive; . = no result given. Compounds with a hit are over-represented: about 2.2% of the library has one in this group of screens.

SMILES	GRK2 inh	NOD2-RIPK2 inh	TMEM16A act	TLR9-MyD88 block	TLR4 MyD88 comp	TMEM16A inh	TMEM16A reconf	HEK293 Ca mobil	YFP-HEK293 quench	ClC-1 rat inh
CC(C)CC1CC(=O)OC1(C)C(=O)CSc1nc2ccccc2s1 (centres undefined)	5	-1	i	-2	-4	100*	i	i	-1.2	-6
O=C(Nc1nnc(-c2ccccc2Cl)o1)c1nc2ccccc2s1	0	1	i	-3	-1	100*	i	i	-1.1	-16
CC(C)c1nnc(SCC(=O)N2CCc3ccccc32)n1C	2	9	i	0	-8	100*	i	i	-1	-3
COc1ccc(CCNC(=O)Cn2nnc(C(=O)Nc3cccc(C)c3C)c2N)cc1OC	0	-5	i	-6	.	i	.	.	.	.
COc1ccc(C2=NOC(C(=O)NCC(C)C)C2)cc1 (centres undefined)	2	-6	i	-4	-3	100*	i	i	-0.97	-10
CN(Cc1ccccc1)C(=O)COC(=O)CCC(=O)c1ccc(Cl)cc1	26	1	i	2	.	.	.	.	.	.
CCc1nccn1CCC(=O)NC1CCCc2c1cnn2-c1ccc(F)cc1F (centres undefined)	0	-13	i	-11	.	i	.	.	.	.
N#C/C(=N/Nc1ccccc1[N+](=O)[O-])C(N)=S	0	-8	i	6	.	i	.	.	.	.
CCN(CC)S(=O)(=O)c1ccc2oc(SCC3CN=C(c4ccc(OC)cc4)S3)nc2c1 (centres undefined)	0	-12	i	-7	0	100*	16%*	i	-0.93	-4
COc1ccc(-c2csc(Nc3cc(C)ccn3)n2)cc1OC	0	4	i	-9	.	25*	24%*	i	-0.74	-10
CCn1c(CNC(=O)COc2ccc(C(C)C)cc2)nnc1SCC(=O)Nc1ccccc1F	2	4	i	4	2	i	.	.	.	.
CCCC1CC(C)(c2csc(Nc3ccc(OCC)cc3)n2)OC1=O (centres undefined)	0	-10	i	1	-2	100*	31%*	i	-0.95	-20
O=C(CSc1ccc(Cl)cc1Cl)N1CCC(c2nc3ccccc3s2)CC1	0	-6	i	-2	-14	100*	i	i	-0.98	-6
COc1ccccc1NC(=O)CSc1nnc(-c2ccc(C)cc2)o1	2	-7	i	-1	-11	i	.	.	.	.
COc1ccc(-c2cc(C)no2)cc1S(=O)(=O)Nc1ccccc1	0	3	i	-7	.	i	.	.	.	.
Cc1cccc(N2CCN(C(=O)CN3C(=O)NC4(CCCCCC4)C3=O)CC2)c1C	.	-2	i	-4	.	.	.	.	.	.
CNS(=O)(=O)c1cccc(C(=O)OCC(=O)c2cc(C)n(-c3ccc4c(c3)OCO4)c2C)c1	3	-1	i	-5	-9	25*	i	i	-0.95	-8
Cc1cccc2nc(-c3cccnc3)c(NCCC(C)C)n12	0	-6	i	5	15	i	.	.	.	.
NC(N)=N/N=C/c1ccc2cccc(OCc3ccccc3)c2n1	0	-6	i	11	.	25*	i	i	-1	-14
Cc1ccc(S(=O)(=O)NN=Cc2ccccc2Cl)cc1	.	-11	.	-5	.	.	.	.	.	.
NC(COCc1ccccc1)c1csc(Nc2ccc(C(=O)NCCO)cc2)n1 (centres undefined)	.	-8	.	.	.	.	.	.	.	.
FC(F)(F)c1nc(N2CCCC2)ncc1-c1nnnn1-c1ccc(Cl)cc1	3	-7	i	-3	-1	25*	i	i	-1.1	-20
O=S(=O)(NCC(c1cccs1)N1CCc2ccccc2C1)c1ccccc1 (centres undefined)	1	-1	i	-8	.	i	35%*	i	-1.1	-4
O=C(Cn1c(=O)n(-c2cccc(C(F)(F)F)c2)c(=O)c2sccc21)NCC1CCCO1 (centres undefined)	0	-12	i	-14	.	25*	i	i	-1.2	2
C=C1C(=O)OCC2C(C(=O)O)=CC3C(C)C(C)=CC123 (centres undefined)	.	-10	.	-9	.	.	.	.	.	.
SMILES	GRK2 inh	NOD2-RIPK2 inh	TMEM16A act	TLR9-MyD88 block	TLR4 MyD88 comp	TMEM16A inh	TMEM16A reconf	HEK293 Ca mobil	YFP-HEK293 quench	ClC-1 rat inh
CCN(CC)S(=O)(=O)c1cc(C(=O)OCC(=O)c2ccc3c(c2)NC(=O)CO3)ccc1Cl	0	-7	i	3	-13	100*	18%*	i	-1	-12
Cc1ccc(Nc2nc(-c3c(C)nc4ccccn34)cs2)cc1	0	18	i	0	-4	25*	32%*	i	-1.4	-16
Cc1ccc(Oc2ccc(OCC(=O)NC(C)C(=O)O)cc2)cc1 (centres undefined)	0	10	i	-1	3	i	.	.	.	.
COCCNC(=O)C1(C)CCN(C(=O)c2ccc(SC(F)(F)F)cc2)C1 (centres undefined)	.	-5	.	.	.	.	.	.	.	.
CCN1CCc2c(OCC(=O)Nc3cccc(C)c3C)cccc2C1=O	1	.	.	.	0	i	.	.	.	.
CC(C)CN1CCN(Cc2ccc(C#CC(C)(C)O)cc2)CC1CCO (centres undefined)	1	7	i	-5	-9	i	.	.	.	.
O=C(c1ccc([N+](=O)[O-])cc1Cl)N1CCN(c2ccccn2)CC1	1	3	i	-16	.	i	.	.	.	.
Cc1ccc2[nH]c3c(N4CCCCCC4)ncnc3c2c1	.	.	.	.	-22	.	.	.	.	.
O=P(c1ccccc1)(c1ccccc1)c1nc(-c2ccc(Cl)cc2)oc1N1CCOCC1	0	7	i	1	0	i	.	.	.	.
Cc1cccc(C)c1NC(=O)C(CCc1ccccc1)N1CCC(c2ccccc2)CC1 (centres undefined)	.	-9	.	.	.	.	.	.	.	.
CCOc1cc2[nH]c(=S)n(Cc3ccc(C(=O)NCC(OC)OC)cc3)c(=O)c2cc1OCC	3	-2	i	-5	-4	100*	i	i	-1.1	-6
